Assay [1] is described as follows: resazurin metabolic signal in HepG2 cells – cell-based, resazurin fluorescence, 24 h, PK04 Diversity Set, profiling panel (AID 1172). Also: test concentration not given here. The note with it: HepG2 viability, higher = more signal.
A short description of assay [2]: budding yeast growth changes without added modifier – OD600, strain BY4716, 24 h, basal condition, primary screen (AID 1173). The settings on record: S. cerevisiae BY4716 growth, OD600, 24 h; higher = more signal, called active from +8 up or from −8 down.
Assay [3] in a line: viability profiling in MM1S myeloma cells – cell-based, resazurin fluorescence, basal, 24 h, PK04 Diversity Set, profiling panel (AID 1174). Also: test concentration not given here. The settings on record: higher = more signal, called active from +8 up or from −8 down.
In assay [4] the target is Dihydroorotate dehydrogenase (quinone), mitochondrial (Plasmodium falciparum (isolate 3D7)) (UniProt Q08210). Kind of assay: inhibition of P. falciparum DHODH – biochemical, C-terminal His tag, absorbance 600 nm, primary screen (AID 1175).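 Also: recombinant parasite enzyme with a five histidine tag at its C terminus; test concentration not given here.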 The settings on record: PfDHODH enzyme, DCIP absorbance 600 nm; higher = more signal, called active from +8 up or from −8 down.
Assay [5] is described as follows: inhibition of PAO1 biofilm formation – strain PAO1, LB-PBS medium, absorbance 600 nm, primary screen (AID 1176). Also: test concentration not given here. The note with it: P. aeruginosa PAO1 growth/biofilm, A600, 12 h; higher = more signal.
Assay [6] in a line: growth modulation of vineyard yeast isolate – strain RM11-1a, OD600, basal, 24 h, primary screen (AID 1177).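 Also: cultures grown under basal conditions with no added stressor; test concentration not given here.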 The settings on record: S. cerevisiae RM11-1a growth, OD600, 24 h; higher = more signal, called active from +8 up or from −8 down.
Assay [7] is described as follows: growth of efflux-deficient E. coli DRC39 – strain DRC39, OD650, 24 h, E. coli filamentation inducers, primary screen (AID 1178).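 Also: growth measured as culture turbidity by optical density at 650 nm; test concentration not given here.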 The note with it: E. coli DRC39 acrAB, higher = more signal, called active from +8 up or from −8 down.
A short description of assay [8]: growth of efflux-deficient E. coli DRC39 – strain DRC39, OD650, 48 h, E. coli filamentation inducers, primary screen (AID 1179).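 Also: screen aims at cell division blockers that make cells filament.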 The note with it: E. coli DRC39 delta-acrAB growth, higher = more signal, called active from +8 up or from −8 down.
Assay [9] can be described thus: viability profiling in RPMI8226 myeloma cells – cell-based, resazurin fluorescence, basal, 24 h, PK04 Diversity Set, profiling panel (AID 1180).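 Also: RPMI8826 multiple myeloma cell line at 5000 cells per well; test concentration not given here.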 The note with it: higher = more signal.
The target in assay [10] is E3 ubiquitin-protein ligase XIAP (Homo sapiens) (UniProt P98170). The experiment in a line: small molecules binding XIAP protein – biophysical, small-molecule microarray, fluorescence 635 nm, primary screen (AID 1181).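 Also: score merges 667 nm emission and signal to noise over triplicate slides.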 The note with it: higher = more signal.

Activity calls are given as the source filed them. Unless noted, no rule for the calls is given here.

Chain of Dihydroorotate dehydrogenase (quinone), mitochondrial (Plasmodium falciparum (isolate 3D7)) (Q08210 whole entry, looked up): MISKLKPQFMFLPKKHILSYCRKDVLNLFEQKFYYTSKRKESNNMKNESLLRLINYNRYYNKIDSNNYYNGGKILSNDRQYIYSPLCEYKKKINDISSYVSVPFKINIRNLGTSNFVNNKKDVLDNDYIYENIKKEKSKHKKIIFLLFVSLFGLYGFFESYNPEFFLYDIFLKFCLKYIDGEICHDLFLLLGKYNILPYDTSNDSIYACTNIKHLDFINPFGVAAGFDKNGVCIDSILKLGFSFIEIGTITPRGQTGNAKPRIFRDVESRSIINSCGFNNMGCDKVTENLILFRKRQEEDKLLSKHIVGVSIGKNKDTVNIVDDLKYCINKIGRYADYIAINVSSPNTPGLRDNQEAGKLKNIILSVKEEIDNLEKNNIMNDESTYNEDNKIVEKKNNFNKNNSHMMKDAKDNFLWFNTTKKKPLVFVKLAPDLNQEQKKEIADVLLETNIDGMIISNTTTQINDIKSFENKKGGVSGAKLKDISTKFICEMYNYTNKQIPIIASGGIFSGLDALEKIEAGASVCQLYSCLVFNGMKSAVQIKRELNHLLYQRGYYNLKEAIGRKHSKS
Chain of E3 ubiquitin-protein ligase XIAP (Homo sapiens) (P98170 whole entry, looked up): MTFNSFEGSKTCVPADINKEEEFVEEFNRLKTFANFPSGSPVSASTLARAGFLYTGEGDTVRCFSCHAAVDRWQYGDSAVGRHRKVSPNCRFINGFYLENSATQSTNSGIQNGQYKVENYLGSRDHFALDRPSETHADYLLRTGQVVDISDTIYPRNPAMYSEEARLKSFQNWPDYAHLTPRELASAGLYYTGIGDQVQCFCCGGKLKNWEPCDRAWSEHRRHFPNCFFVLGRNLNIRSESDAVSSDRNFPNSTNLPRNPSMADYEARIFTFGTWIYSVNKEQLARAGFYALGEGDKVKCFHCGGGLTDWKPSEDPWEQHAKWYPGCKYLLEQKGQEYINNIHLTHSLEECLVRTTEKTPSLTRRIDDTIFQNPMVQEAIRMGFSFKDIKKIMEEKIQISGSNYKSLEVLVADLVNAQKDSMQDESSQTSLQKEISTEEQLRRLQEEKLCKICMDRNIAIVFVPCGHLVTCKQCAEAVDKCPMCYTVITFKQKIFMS

In the case of `C[C@H]1Cc2c(COc3ccccc3)nc3c(c2CO1)CN(CCOc1ccccc1)CC3`, the z-score in [1] is -0.503; in [2], -3.09 (inactive); in assay [3], 0.598 (inactive); in assay [5], 1.69 (inactive); in [6], -0.466 (inactive); in [7] it was 1.52 (inactive). For the same compound, the values for the z-score in assay [8] and in assay [9] were 0.996 (inactive) and 0.961, respectively. In addition, the composite z-score in [4] was -0.555 (inactive); in assay [10], -0.0767.
Turning to `CCC1=NOC(CCC2CC(OC(=O)NCc3cccc4c3OCO4)CC3(CCCC(COC(=O)NCCc4ccccc4OC)O3)O2)C1` (stereo not given), the z-score in assay [1] was -0.211; in assay [2], -0.101 (inactive); in assay [3] it was 0.0125 (inactive); in assay [5] it was 1.43 (inactive); in assay [6], -0.509 (inactive); in assay [7], 1.13 (inactive). In addition, the values for the z-score in assay [8] and in assay [9] were 0.918 (inactive) and 0.718, respectively. Further, the composite z-score is -0.104 (inactive) in assay [4] and -0.294 in [10].
Take `O=C(NN=C1C[C@@H](O)[C@@H](O)[C@@H]2[C@@H]3C(=O)N(C4CCCCC4)C(=O)[C@@H]3CC[C@H]12)OCc1ccccc1`: the z-score is -0.383 in assay [1]; 0.112 (inactive) in assay [2]; -0.531 (inactive) in [3]; 0.307 (inactive) in assay [5]; -0.182 (inactive) in assay [6]; 0.061 (inactive) in [7]. For the same compound, the values for the z-score in assay [8] and in assay [9] were -0.0133 (inactive) and -0.901, respectively. For the same compound, the composite z-score in [4] is -0.135 (inactive); in [10] it was 0.0942.
For `COC(=O)[C@H](C)NC(=O)CCC1CC(OC(=O)NCc2ccc3c(c2)OCO3)CC2(CCCC(COC(=O)NCc3cccc(C(F)(F)F)c3)O2)O1` (stereo not given in full), the z-score in assay [1] is -0.443; in [2], -0.817 (inactive); in assay [3] it was 0.374 (inactive); in [5], 0.484 (inactive); in assay [6] it was -0.476 (inactive); in assay [7], 0.298 (inactive). In addition, the z-score in assay [8] was 0.079 (inactive); in [9], 0.459. For the same compound, the composite z-score is -0.303 (inactive) in assay [4] and 0.0566 in assay [10].
In the case of `CON=C[C@@H](C)[C@H](OCc1ccccc1)C(C)C`, the z-score in [1] was -0.304; in [2] it was -0.639 (inactive); in assay [3] it was 0.548 (inactive); in assay [5] it was 0.298 (inactive); in assay [6], -0.919 (inactive); in assay [7], -1.29 (inactive). Moreover, the z-score in assay [8] is -2.73 (inactive); in [9], -0.32. Also, the figures for the composite z-score in assay [4] and in assay [10] were -2.72 (inactive) and -0.409, respectively.
As to `CO[C@H](C1CCCCC1)[C@H](C)C=CCC(=O)OCCCc1ccccc1`, the z-score in assay [1] was 0.159; in assay [2] it was 0.878 (inactive); in assay [3], 0.227 (inactive); in [5], -0.315 (inactive); in assay [6], 1.63 (inactive); in [7], -0.778 (inactive). Moreover, the z-score in assay [8] is -0.417 (inactive); in assay [9], -0.0411. The composite z-score in assay [4] is 0.503 (inactive); in [10], -0.193.
Regarding `COc1ccc(O[C@H]2C=C[C@@H](c3ccccc3)O[C@@H]2CON=C2[C@H]3CCn4c(=O)n(-c5ccccc5)c(=O)n4[C@H]3[C@H](O)[C@@H]3O[C@H]23)cc1`, the z-score in assay [1] is -1.63; in assay [2], 0.422 (inactive); in assay [3], -2.53 (inactive); in assay [5], -0.0417 (inactive); in assay [6], 0.0056 (inactive); in [7] it was 0.694 (inactive). Moreover, the z-score in assay [8] was 0.731 (inactive); in [9], -1.92. Further, the composite z-score in [4] is -0.268 (inactive); in assay [10], -0.403.
For `O=c1n(-c2ccccc2)c(=O)n2n1CC[C@@H]1C(=NOCc3ccccc3)[C@H]3O[C@H]3[C@@H](O)[C@@H]12`, the z-score was -1.28 in assay [1]; -0.274 (inactive) in [2]; -0.503 (inactive) in assay [3]; -0.0485 (inactive) in [5]; -0.249 (inactive) in assay [6]; -0.792 (inactive) in assay [7]. For the same compound, the z-score in [8] is -0.604 (inactive); in assay [9], -1.12. In addition, the composite z-score in [4] was -3.02 (inactive); in [10] it was -0.0026.
On to `CCOC(=O)[C@H](CC(C)C)NC(=O)CCC1CC(OC(=O)NCc2ccc3c(c2)OCO3)CC2(CCCC(COC(=O)NCc3cccc(C(F)(F)F)c3)O2)O1` (stereo not given in full), for which the z-score is -0.54 in assay [1]; 0.3 (inactive) in assay [2]; 0.639 (inactive) in assay [3]; -0.0691 (inactive) in assay [5]; 0.683 (inactive) in assay [6]; -0.718 (inactive) in assay [7]. In addition, the z-score was -0.0974 (inactive) in assay [8] and 0.328 in assay [9]. In addition, the composite z-score in [4] is 0.0645 (inactive); in assay [10], -0.148.
Take `CC(C)CON=C1C[C@@H](O)[C@@H](O)[C@@H]2[C@@H]3C(=O)N(c4ccc(F)cc4F)C(=O)[C@@H]3CC[C@H]12`: the z-score is 0.806 in assay [1]; -0.406 (inactive) in [2]; 0.686 (inactive) in [3]; 0.246 (inactive) in assay [5]; -0.554 (inactive) in assay [6]; 0.404 (inactive) in [7]. Also, the figures for the z-score in assay [8] and in assay [9] were -0.382 (inactive) and 0.17, respectively. For the same compound, the figures for the composite z-score in [4] and in [10] were -0.223 (inactive) and -0.138, respectively.
With `CC=CC1=C(CO)C(=O)[C@@H]2O[C@@H]2C1=O`, the z-score in assay [1] was -0.714; in assay [2] it was -1.37 (inactive); in assay [3], -1.58 (inactive); in assay [5], 0.827 (inactive); in assay [6], -1.22 (inactive); in assay [7], 0.246 (inactive). The z-score was 0.537 (inactive) in assay [8] and -0.875 in [9]. The composite z-score in assay [4] is 0.324 (inactive); in assay [10], -0.0498.
As for `O=C1C2=CC[C@H]3C(=O)N(c4cccc(Oc5ccccc5)c4)C(=O)[C@H]3[C@H]2[C@H](O)[C@@H]2O[C@H]12`, the z-score was -1.02 in assay [1]; -1.72 (inactive) in assay [2]; -6.54 (inactive) in assay [3]; -0.261 (inactive) in assay [5]; -0.0295 (inactive) in [6]; -0.392 (inactive) in assay [7]. Besides, the z-score in assay [8] is -0.281 (inactive); in [9], -3.76. Also, the figures for the composite z-score in [4] and in assay [10] were -1.2 (inactive) and 0.0506, respectively.
On to `CCOC(=O)C1=NO[C@@]2(C=C(Br)C3(OCCCO3)[C@H]3O[C@H]32)C1`, for which the z-score in [1] was -0.68; in [2], -0.303 (inactive); in assay [3] it was -0.227 (inactive); in assay [5], 0.356 (inactive); in assay [6] it was 0.227 (inactive); in [7] it was 0.58 (inactive). For the same compound, the values for the z-score in [8] and in [9] were 0.643 (inactive) and -0.249, respectively. For the same compound, the results for the composite z-score in assay [4] and in assay [10] were 0.552 (inactive) and 0.0657, respectively.
